Compound activity (PubChem BioAssay)
This is a sample that favours compounds with a hit; in the whole collection about 2% have one here.
ClpP mod: qHTS Assay for Activators of ClpP. ATP-dependent Clp protease proteolytic subunit (Bacillus subtilis (strain 168)), P80244. purified B. subtilis ClpP, FRET peptide cleavage, 20 min. Potency, µM (series often up to 57.5 µM), without a hit: top-dose activity change, negative = active. 1.9% of 340,000 active. AID 651965, 2013; active means well fitted falling curve with a large enough effect; inconclusive means small, poorly fitted or top-dose-only effect; inactive means no such curve, though single readings can be large or run the other way; further: potency means the concentration at half of the fitted maximal effect; the source files actives as falling curves though it sought activators and does not explain the sign; nearly all actives have a fitted effect of over 65% in size
Target sequence (P80244 whole entry, looked up): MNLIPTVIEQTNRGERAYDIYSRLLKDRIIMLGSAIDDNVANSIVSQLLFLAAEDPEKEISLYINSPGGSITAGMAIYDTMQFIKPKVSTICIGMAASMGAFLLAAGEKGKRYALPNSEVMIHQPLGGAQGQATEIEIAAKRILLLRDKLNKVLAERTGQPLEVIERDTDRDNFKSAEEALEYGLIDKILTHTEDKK
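Purified B. subtilis ClpP, 10 microg/mL final in Tris/HCl pH8 with KCl, BSA, glycerol and Tween-20, cleaved an Abz/nitrotyrosine-quenched decapeptide. Fluorescence (ex 320, em 430) was read at 0 and 20 min at room temperature. Delta was normalized to 5.8 microM ADEP and DMSO/no-enzyme controls.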
PKM2 act: qHTS Assay for Activators of Human Muscle isoform 2 Pyruvate Kinase | Pyruvate kinase PKM (Homo sapiens), P14618 | 0.34% of 260,000 active | Potency, µM (series often up to 57.5 µM), for the others: top-dose activation, most hits filed as activators | purified PKM2, Kinase-Glo ATP luminescence, activation; response scale: 0% is enzyme alone, no compound; further: potency means the concentration at half of the fitted maximal effect; on the % scale 0 is the no-effect control and ±100 the full control effect; nearly all actives have a fitted effect of over 55% in size
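Purified hPK-M2 (>95% pure) converted ADP (0.1 mM final) to ATP with 0.5 mM PEP in 50 mM imidazole pH7.2, KCl, MgCl2, Tween 20, BSA; 1 h at room temperature. ATP detected by Kinase-Glo luminescence.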
NPSR antagonist: qHTS Assay for Antagonists of the Neuropeptide S Receptor: cAMP Signal Transduction; Potency, µM (top dose mostly 38.3 µM), for inactives: top-dose activity change, negative = inhibition, actives largely listed as inhibitors; AID 1461, 2008; CHO-NPSR cells, cAMP TR-FRET, antagonist mode; 1% of 220,000 active; further: potency means the concentration at half of the fitted maximal effect; on the % scale 0 is the no-effect control and ±100 the full control effect; nearly all actives have a fitted effect of over 50% in size
Target sequence (Q6W5P4 whole entry, looked up): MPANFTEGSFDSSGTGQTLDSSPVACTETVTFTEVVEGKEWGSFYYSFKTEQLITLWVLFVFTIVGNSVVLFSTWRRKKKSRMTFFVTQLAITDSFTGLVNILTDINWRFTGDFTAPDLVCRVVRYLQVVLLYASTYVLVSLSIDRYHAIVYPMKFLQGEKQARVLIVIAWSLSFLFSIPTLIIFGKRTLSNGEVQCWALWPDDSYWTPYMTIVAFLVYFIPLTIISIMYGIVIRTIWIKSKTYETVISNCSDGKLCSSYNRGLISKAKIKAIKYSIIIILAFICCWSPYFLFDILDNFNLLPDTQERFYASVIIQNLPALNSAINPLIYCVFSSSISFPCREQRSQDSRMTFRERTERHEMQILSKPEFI
IL-2 act: qHTS of IL-2 Activators; IL-2 activation reporter assay, cell-based qHTS; stimulated with anti-CD3/CD4/CD28 beads; in transgenic mouse T cells; activation, % (series mostly up to about 46 µM); 0.065% of 360,000 active; AID 652025, 2013; in the data active means activation above about 50%; inconclusive means mostly about 30% to 49%; further: 0% is about no effect
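Readout: EGFP and DsRed signals by fluorescent plate cytometry. Unstimulated transgenic mouse T cells received compound 60 min before antibody-bead stimulation, then incubated 18 h at 37 degrees C.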
An asterisk follows results filed as active; ! = a repeat was not active; [ ] = dose if it differs, or a comment. Unless noted, the call rests on the fitted dose curve; in most records, active means well fitted curve in the direction sought with a large enough effect; inconclusive means small, poorly fitted or top-dose-only effect, or another doubt; inactive means no such curve, though single readings can be large; an effect the other way counts as inactive or inconclusive.

What do the screens show for `CCC1=NN(C(=O)C(=O)Nc2ccc(Br)cc2)C(O)(C(F)(F)F)C1` (stereo not drawn)?
ClpP mod: 2%; PKM2 act: 6%; NPSR antagonist: 24%; IL-2 act: -2

What do the screens show for `CCCCNC(=O)CCC(=O)Nc1ccc2nc(N3CCOCC3)cc(C)c2c1`?
ClpP mod: 15%; PKM2 act: 3%; NPSR antagonist: -8%[46.1 µM]; IL-2 act: -1

How did COC(=O)c1ccc(Sc2ccc(Cl)cc2)c(N)c1 do in these assays?
ClpP mod: 25µM*; PKM2 act: -2%; NPSR antagonist: inconclusive; IL-2 act: -2

What do the screens show for `Cc1ccnc(NS(=O)(=O)c2ccc(C(C)(C)C)cc2)c1`?
PKM2 act: 0%; NPSR antagonist: -10%

How did Cc1cc(N2CCCCCC2)nc2ccc(F)cc12 do in these assays?
ClpP mod: 28µM*; IL-2 act: 0

Results for O=S(=O)(c1cnc(Cl)c(Cl)c1)N1CCc2ccccc21 ?
ClpP mod: 1%; PKM2 act: 3.5µM*; NPSR antagonist: 20%[7.67 µM]; IL-2 act: 0

What do the screens show for `COCCNC(=O)C(=O)NNC(=O)c1ccccc1OC`?
PKM2 act: 9%; NPSR antagonist: -19%; IL-2 act: 0

Results for Oc1cnc2ccccc2c1CN1CCOCC1 ?
ClpP mod: 20µM*; PKM2 act: 3%; NPSR antagonist: 12%[46.1 µM]; IL-2 act: -2

What do the screens show for `CCOC(=O)CN1C(=O)N[C@@H](c2cccc(F)c2)C(C(=O)OC)=C1C`?
ClpP mod: 0%; PKM2 act: -1%[11.5 µM]; IL-2 act: 0

Results for Cn1cnnc1Sc1cc(N2CCN(S(=O)(=O)c3ccc4ccccc4c3)CC2)ccc1[N+](=O)[O-] ?
ClpP mod: -4%; PKM2 act: 0.35µM*; NPSR antagonist: 14%; IL-2 act: 0

What do the screens show for `O=C(O)CCNC(=O)c1cncc(Br)c1`?
ClpP mod: 0%; PKM2 act: 5%; NPSR antagonist: 3%[46.1 µM]; IL-2 act: -2

Results for CCC(COC(=O)Nc1cccc(C)c1)NC(=O)OCC(C)C (stereo not drawn) ?
ClpP mod: 10µM*; PKM2 act: -9%; NPSR antagonist: -7%[46.1 µM]; IL-2 act: 0

How did CC1=CC(c2ccccc2)n2nc(N3C(=O)c4ccccc4C3=O)nc2N1 (stereo not drawn) do in these assays?
ClpP mod: 72%; PKM2 act: 7%; NPSR antagonist: -14%[46.1 µM]; IL-2 act: 1

How did Cc1ccc(S(=O)(=O)c2cn(C)c3cc(N4CCN(c5ccccc5)CC4)c(F)cc3c2=O)cc1 do in these assays?
ClpP mod: -5%

What do the screens show for `CCN(CC)CCSc1nc2ccccc2c(=S)n1-c1ccccc1`?
PKM2 act: -7%; NPSR antagonist: -39%; IL-2 act: 1

How did CN(CC(=O)N1CCOCC1)S(=O)(=O)c1cc(Cl)ccc1Cl do in these assays?
IL-2 act: 1

What do the screens show for `O=C(NCc1ccccc1Cl)c1cc2cccc3c2n1CCS3`?
ClpP mod: 28µM*

What do the screens show for `COc1cc(C(c2nnnn2C(C)(C)C)N2CCN(c3nc4ccccc4s3)CC2)ccc1O` (stereo not drawn)?
ClpP mod: -2%; PKM2 act: 25µM*; NPSR antagonist: -10%[7.67 µM]; IL-2 act: 1

How did Cc1cc(C)c2nc(-c3ccccn3)cc(C(=O)Nc3ccc(S(=O)(=O)Nc4onc(C)c4C)cc3)c2c1 do in these assays?
PKM2 act: 1%; NPSR antagonist: -56%; IL-2 act: 1

Results for COc1ccccc1C(=O)N(c1ccc(C)cc1)S(=O)(=O)c1ccc(Cl)cc1 ?
ClpP mod: 0%

How did CCOc1ccc(S(=O)(=O)N2CC(=O)Nc3ccccc32)cc1 do in these assays?
ClpP mod: 32µM*; IL-2 act: -3

What do the screens show for `CC(=O)NS(=O)(=O)c1cccnc1Nc1cccc(Cl)c1C`?
ClpP mod: 1%; PKM2 act: -9%; NPSR antagonist: 5%; IL-2 act: 1

How did O=C(CCCOc1ccccc1)N1CCN(S(=O)(=O)c2cccs2)CC1 do in these assays?
ClpP mod: 1%; PKM2 act: inconclusive; NPSR antagonist: -9%[46.1 µM]; IL-2 act: -1

How did O=C(CC(=O)N/N=C/c1ccccc1)NCc1ccccc1 do in these assays?
PKM2 act: 1%; NPSR antagonist: -2%; IL-2 act: -4

Results for CC1(C)CC(NC(=O)C(C)(C)Oc2ccc(Cl)cc2)CC(C)(C)N1 ?
ClpP mod: -2%; IL-2 act: -1

Results for Cc1ccc(-c2nc3ccccc3o2)cc1NC(=O)c1ccc2c(c1)OCO2 ?
ClpP mod: inconclusive; PKM2 act: 5%; NPSR antagonist: inconclusive; IL-2 act: -2

What do the screens show for `O=[N+]([O-])c1ccc(Nc2c3ccccc3nc3ccccc23)cc1`?
PKM2 act: 3%; NPSR antagonist: 6.3µM*; IL-2 act: -1

Results for CCN1CC(CN(C)Cc2nc(-c3cccs3)no2)CC1=O (stereo not drawn) ?
PKM2 act: inconclusive; NPSR antagonist: -8%; IL-2 act: 1

How did Cc1ccc2nc(-c3cccnc3)oc2c1 do in these assays?
ClpP mod: 1.4µM*!; PKM2 act: -6%; NPSR antagonist: -9%[46.1 µM]; IL-2 act: 2

How did Cc1cc(C)c2c(n1)sc1c(O)cc(=O)[nH]c12 do in these assays?
ClpP mod: 32µM*; PKM2 act: -6%; NPSR antagonist: 6%[46.1 µM]; IL-2 act: -3

How did Cc1ccc(C(C)NC(=O)CSc2ccc(S(=O)(=O)N3CCOCC3)cn2)cc1C (stereo not drawn) do in these assays?
ClpP mod: 25µM*; IL-2 act: -3

How did O=C(Nc1ccc(F)cc1)C(CCc1ccccc1)N1CCN(Cc2c(F)cccc2Cl)CC1 (stereo not drawn) do in these assays?
ClpP mod: 0%; IL-2 act: -1

What do the screens show for `COc1ccc2nc3c(cc2c1)c(NC(=O)C1CCCO1)nn3CC(C)C` (stereo not drawn)?
ClpP mod: 22µM*; PKM2 act: 0%; NPSR antagonist: -9%[46.1 µM]; IL-2 act: 9

How did CC1=CC(c2ccccc2)n2nc(N3C(=O)CCC3=O)nc2N1 (stereo not drawn) do in these assays?
ClpP mod: 28µM*; PKM2 act: -10%; NPSR antagonist: -2%[46.1 µM]; IL-2 act: 2

Results for Cc1nc(-c2coc3cc(OCC(=O)O)ccc3c2=O)cs1 ?
ClpP mod: 35µM*; PKM2 act: -5%; NPSR antagonist: -2%[46.1 µM]; IL-2 act: -2
